Screening results (PubChem)
SIRT5 inh: SIRT5 desuccinylase inhibitors, primary screen, biochemical, fluorescence imaging, single point, set 5; Purified SirT5, succinyl-peptide AMC, trypsin-coupled fluorescence; inhibition, % at 15 µM; hit rate 1.1% among 330,000; AID 652115, 2013; in the data active = inhibition above about 15%
Rtt109 HAT inh: inhibitors of C. albicans Rtt109/Vps75 HAT, primary screen, biochemical, ThioGlo CoA-SH fluorescence, plate reader; hit rate 0.16% among 330,000; purified Rtt109/Vps75, 4 h; inhibition, % at 34.9 µM;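 active = inhibition of at least 50% in every replicate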
ERp5 inh: inhibitors of ERp5-driven insulin aggregation, primary screen, biochemical, turbidity, absorbance 650 nm, single point; Protein disulfide-isomerase A6 (Homo sapiens), Q15084; 90 min; inhibition, % at 9.99 µM; hit rate 0.05% among 350,000; AID 651711, 2012;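 active = mean replicate inhibition above about 25%, with every replicate also reaching it, limit read from the data, passing the limit was not always enough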
PDI turbidity: inhibitors of human PDI, primary screen, biochemical, turbidity, single point, plate reader; Protein disulfide-isomerase (Homo sapiens), P07237; hit rate 0.052% among 350,000; PDI insulin aggregation turbidity, A650, 90 min; AID 588391, 2011; inhibition, % at 10 µM;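 active = mean inhibition across replicates of 30% or more, whatever share of single replicates reach that level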
Target sequence (P07237 whole entry, looked up): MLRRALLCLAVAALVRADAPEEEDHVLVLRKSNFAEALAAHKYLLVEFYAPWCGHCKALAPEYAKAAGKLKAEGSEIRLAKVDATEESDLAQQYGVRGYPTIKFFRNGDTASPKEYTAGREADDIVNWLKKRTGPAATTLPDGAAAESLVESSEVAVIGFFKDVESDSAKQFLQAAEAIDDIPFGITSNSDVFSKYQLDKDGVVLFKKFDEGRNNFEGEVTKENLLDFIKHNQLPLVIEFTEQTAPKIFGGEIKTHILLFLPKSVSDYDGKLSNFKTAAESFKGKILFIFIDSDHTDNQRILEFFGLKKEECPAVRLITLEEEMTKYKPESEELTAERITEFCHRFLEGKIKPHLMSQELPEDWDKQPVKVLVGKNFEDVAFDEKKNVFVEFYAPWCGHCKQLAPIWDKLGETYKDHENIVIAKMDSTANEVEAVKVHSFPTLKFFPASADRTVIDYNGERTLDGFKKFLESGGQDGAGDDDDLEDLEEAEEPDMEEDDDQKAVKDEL
DENV2 CPE: inhibitors of DENV2 cytopathic effect, primary screen, cell-based, plate reader, single concentration | DENV2-infected cells, cytopathic effect rescue | CPE inhibition, % at 9.99 µM | hit rate 1.7% among 350,000; in the data active = CPE inhibition above about 20%, passing the limit was not always enough; tested in BHK-21 cells;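 also: 0% = median of neutral control wells and 100% = median of positive control wells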
* = called active by the depositor; ? = inconclusive; / = no result given. The list is not random: actives were taken first. Their share in the collection is about 2.3%.

SMILES	SIRT5 inh	Rtt109 HAT inh	ERp5 inh	PDI turbidity	DENV2 CPE
C[C@@H]1CCCCO[C@H](CN(C)Cc2ccc(C(=O)O)cc2)[C@H](C)CN([C@@H](C)CO)C(=O)c2cc(NC(=O)NC3CCCCC3)ccc2O1	1	/	-10	/	1
COc1ccccc1NC(=O)N1CC[C@@H]2[C@H]1c1cc(-c3ccc(F)cc3)ccc1N(C)[C@H]2CO	2	/	-1	/	2
N=C1/C(=C\c2ccc(-c3cccc(Cl)c3)o2)C(=O)N=C2SC=C(c3ccccc3)N12	2	1	0	-4	67*
O=C(/C=C/c1ccc(N2CCCCC2)c([N+](=O)[O-])c1)c1ccc(O)cc1	7	1	-1	85*	9
CNC(=O)C[C@H]1CC[C@@H]2[C@H](COc3ccc(NC(=O)c4ccccc4Cl)cc3C(=O)N2C)O1	8	/	0	/	-10
COC(=O)C1=C(C)N(Cc2ccccc2C(F)(F)F)C(=NCc2ccc3c(c2)OCO3)NC1c1cccc(F)c1 (configuration not stated)	17*	/	-4	/	0
C[C@@H]1CN([C@@H](C)CO)C(=O)c2cc(NC(=O)CCCN(C)C)ccc2O[C@@H](C)CCCCO[C@H]1CN(C)S(=O)(=O)c1ccccc1	1	/	-1	/	15
O=C1NC(Cc2ccc(O)cc2)c2nc3ccc(F)cc3c(=O)n2-c2cc3ccccc3cc21 (configuration not stated)	29*	/	9	25	1
C[C@H](CO)N1C[C@H](C)[C@@H](CN(C)S(=O)(=O)c2ccc(Cl)cc2)OCCCC[C@H](C)Oc2ccc(NC(=O)NC3CCCCC3)cc2C1=O	11	/	0	/	-7
CNC[C@H]1Oc2ccc(NS(=O)(=O)c3cn(C)cn3)cc2C(=O)N([C@H](C)CO)C[C@@H]1C	-3	/	4	/	4
C[C@H](CO)N1C[C@H](C)[C@@H](CN(C)C(=O)N[C@H](C)c2ccccc2)OCc2ccccc2-c2c(n(C)c3ccccc23)C1=O	6	/	-1	/	-2
CC[n+]1c(C)sc2c(C)cc(C)cc21	-5	114*	11	6	/
NC(=NC(=O)c1ccc(Cl)cc1)N1N=CCC1c1ccccc1 (configuration not stated)	16*	-6	-1	-12	-11
CS(=O)(=O)C1=NN2C(=N)/C(=C\c3ccc(OC(=O)c4ccco4)cc3)C(=O)N=C2S1	5	57*	1	3	-3
O=C(c1cccc(F)c1)N1C[C@@H]2[C@H](c3ccccc31)[C@H](CO)N2C(=O)C1CCOCC1	-5	/	3	/	23*
CN1c2ccc(-c3ccc(C#N)cc3)cc2[C@@H]2[C@@H](CCN2C(=O)Nc2ccccc2F)[C@@H]1CO	-16	/	-1	/	42*
CC1(C)CC(=O)N(CC(=O)O)c2ccccc2S1(=O)=O	/	0	2	/	34*
CCN(Cc1ccc(OC)c(COC)c1)CC1CCCN(CCc2cccc(OC)c2)C1 (configuration not stated)	/	?	2	1	25*
O=C(CCN1CCCCC1)NCC[C@@H]1CC[C@H](NC(=O)C2CCC2)[C@@H](CO)O1	1	/	-1	/	46*
O=C(C1CCC1)N1CC2(C1)[C@@H](c1ccccc1)[C@@H](CO)N2Cc1nccs1	-5	/	10	/	3
CCC(=O)N1CCCCN2[C@H](C1)[C@H](c1ccc(-c3cccc(C#N)c3)cc1)[C@@H]2CO	2	/	-6	/	1
C[C@@H]1CN([C@@H](C)CO)C(=O)c2cc(C3=CCCC3)cnc2O[C@H]1CN(C)C(=O)NC1CCCC1	4	/	7	/	31*
O=C(C[C@@H]1C=C[C@@H](NC(=O)C2CC2)[C@H](CO)O1)NC1CCC1	-2	/	3	/	11
CCCC(=O)Nc1cc(OC)c(NC(=S)Nc2cccc(C)c2)cc1OC	2	/	3	-2	92*
C[C@@H]1CN([C@@H](C)CO)C(=O)c2cc(NC(=O)Nc3cccc4ccccc34)ccc2O[C@@H](C)CCCCO[C@@H]1CN(C)S(=O)(=O)c1cn(C)cn1	7	/	-4	/	6
SMILES	SIRT5 inh	Rtt109 HAT inh	ERp5 inh	PDI turbidity	DENV2 CPE
O=C(O)c1ccc(O)cc1O	/	-2	-3	/	67*
Cc1sc2ccc3sccc3c2[n+]1C	0	?	4	-4	12
CO[C@@H]1CN(C)C(=O)c2ccc(NC(=O)NC(C)C)cc2OC[C@@H](C)N(CCC(F)(F)F)C[C@H]1C	4	/	8	/	-7
Cc1cccc(-c2ccc([C@H]3[C@@H](CO)N4CCCCN(C(=O)c5ccncc5)C[C@@H]34)cc2)c1	1	/	-1	/	51*
Cc1cc(F)cc(-c2cc(C(=O)NCC3CCCCC3)[nH]n2)c1	0	/	-2	-14	27*
C[C@H]1CN([C@@H](C)CO)C(=O)c2c(c3ccccc3n2C)-c2ccccc2CO[C@H]1CN(C)C(=O)Nc1ccccc1	13	/	-11	/	1
C[C@@H]1CN([C@@H](C)CO)C(=O)Cc2cc(NC(=O)C3CCCCC3)ccc2O[C@H]1CN(C)CC1CC1	2	/	-5	/	76*
COc1ccc(NC(=S)NNc2ccc(S(=O)(=O)Nc3ccccc3C(=O)O)cc2[N+](=O)[O-])cc1	17*	47	-2	1	-5
Nc1c(C(=O)N/N=C/c2ccc([N+](=O)[O-])cc2)cnn1-c1ccccc1	-5	-14	2	-5	46*
O=C(OCC(=O)N1CCN(C(=O)c2ccco2)CC1)c1ccccc1	-2	0	2	-5	1
C[C@H]1CN([C@@H](C)CO)C(=O)c2cc(-c3cccc(C#N)c3)cnc2O[C@H]1CN(C)Cc1cncnc1	7	/	-4	/	2
C[C@H]1CN([C@@H](C)CO)C(=O)c2cc(NC(=O)C3CC3)ccc2O[C@H]1CN(C)Cc1ccc(C(F)(F)F)cc1	4	/	6	/	27*
COc1ccc(S(=O)(=O)N2CCN(CC(=O)NC3CC3)CC2)cc1	2	0	10	-8	23*
O=C(Nc1ccccc1F)N1CC(=O)N2[C@H](C1)[C@@H](c1ccc(C#CC3CCCC3)cc1)[C@@H]2CO	19*	/	1	/	2
CCN(c1ccc(OC)cc1)S(=O)(=O)c1nnc(NC(=O)COc2ccc(C)cc2)s1	5	57*	0	-6	/
COc1cccc(S(=O)(=O)Nc2ccc3c(c2)C(=O)N(C)[C@@H]2CC[C@H](CC(=O)O)O[C@H]2CO3)c1	/	/	/	/	-1
